Among all 5,500 compounds or so, about 2,000 (36%) were called active. Not shown: some 18% with an inconclusive outcome. Cut-off read from the data, not from the text of the source: active = normalized growth mostly below about 0.91 (no sharp cut-off); inconclusive = no clear call, values can overlap the other calls; inactive = mostly above about 0.92. Some of the results follow.
Assay: chemical genetic growth profiling, strain panel (AID 1159580);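 note: tested at 20 µM; growth read once vehicle control cultures reached saturation at 30 °C; 1 = growth at the plate median or of vehicle wells; lower values mean less growth of the strain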
Details: S. cerevisiae deletion strains, growth OD

Measured: normalized growth

CC1=CC(=O)c2c(O)cccc2C1=O
inactive: locus YOR290C, strain snf2, stronger effect = lower value 0.906
active: locus YAL021C, strain ccr4, stronger effect = lower value 0.0614 | locus YAL026C, strain drs2, stronger effect = lower value 0.0573 | locus YAL030W, strain snc1, stronger effect = lower value 0.0538 | locus YBL061C, strain skt5, stronger effect = lower value 0.0578 | locus YBR009C, strain hhf1, stronger effect = lower value 0.0566 | locus YBR023C, strain chs3, stronger effect = lower value 0.0593 | locus YBR171W, strain sec66, stronger effect = lower value 0.0747 | locus YBR231C, strain swc5, stronger effect = lower value 0.0608 | locus YBR279W, strain paf1, stronger effect = lower value 0.0613 | locus YCL011C, strain gbp2, stronger effect = lower value 0.053 | locus YCL016C, strain dcc1, stronger effect = lower value 0.0629 | locus YCL069W, strain vba3, stronger effect = lower value 0.058 | locus YCR088W, strain abp1, stronger effect = lower value 0.0593 | locus YDL005C, strain med2, stronger effect = lower value 0.0698 | locus YDL040C, strain nat1, stronger effect = lower value 0.073 | locus YDR001C, strain nth1, stronger effect = lower value 0.0551 | locus YDR069C, strain doa4, stronger effect = lower value 0.0589 | locus YDR137W, strain rgp1, stronger effect = lower value 0.103 | locus YDR159W, strain sac3, stronger effect = lower value 0.139 | locus YDR195W, strain ref2 0.132 | locus YDR297W, strain sur2, stronger effect = lower value 0.0527 | locus YDR334W, strain swr1, stronger effect = lower value 0.063 | locus YDR335W, strain msn5, stronger effect = lower value 0.0594 | locus YDR392W, strain spt3, stronger effect = lower value 0.0748 | locus YEL003W, strain gim4, stronger effect = lower value 0.0513 | locus YEL037C, strain rad23, stronger effect = lower value 0.0601 | locus YEL061C, strain CIN8 (second series), stronger effect = lower value 0.0564 | locus YER015W, strain faa2, stronger effect = lower value 0.0571 | locus YER016W, strain bim1, stronger effect = lower value 0.0586 | locus YER111C, strain swi4, stronger effect = lower value 0.71 | locus YER155C, strain BEM2 (second series), stronger effect = lower value 0.0832 | locus YFR010W, strain ubp6, stronger effect = lower value 0.0636 | locus YGL167C, strain pmr1, stronger effect = lower value 0.071 | locus YGL173C, strain kem1, stronger effect = lower value 0.0648 | locus YGL227W, strain vid30, stronger effect = lower value 0.0587 | locus YGL240W, strain doc1, stronger effect = lower value 0.0736 | locus YGL253W, strain hxk2, stronger effect = lower value 0.0519 | locus YHR013C, strain ard1, stronger effect = lower value 0.101 | locus YHR027C, strain rpn1, stronger effect = lower value 0.0589 | locus YHR030C, strain SLT2, stronger effect = lower value 0.108 | locus YHR079C, strain IRE1, stronger effect = lower value 0.123 | locus YHR142W, strain chs7, stronger effect = lower value 0.0661 | locus YJL092W, strain hpr5, stronger effect = lower value 0.061 | locus YJL095W, strain BCK1 (second series), stronger effect = lower value 0.0545 | locus YJL095W, strain BCK1, stronger effect = lower value 0.133 | locus YJL115W, strain asf1, stronger effect = lower value 0.0773 | locus YJL129C, strain trk1, stronger effect = lower value 0.653 | locus YJL154C, strain vps35, stronger effect = lower value 0.0541 | locus YJL164C, strain tpk1, stronger effect = lower value 0.0572 | locus YJL166W, strain qcr8, stronger effect = lower value 0.0557 | locus YJL187C, strain SWE1, stronger effect = lower value 0.0545 | locus YJR066W, strain TOR1, stronger effect = lower value 0.00113 | locus YKL160W, strain elf1, stronger effect = lower value 0.0646 | locus YKR026C, strain gcn3, stronger effect = lower value 0.0585 | locus YKR091W, strain srl3, stronger effect = lower value 0.0562 | locus YLL001W, strain dnm1, stronger effect = lower value 0.0574 | locus YLL026W, stronger effect = lower value 0.0541 | locus YLL041C, strain sdh2, stronger effect = lower value 0.0519 | locus YLR027C, strain aat2, stronger effect = lower value 0.0528 | locus YLR113W, strain HOG1, stronger effect = lower value 0.191 | locus YLR221C, strain rsa3, stronger effect = lower value 0.054 | locus YLR258W, strain gsy2, stronger effect = lower value 0.056 | locus YLR262C, strain YPT6 (second series), stronger effect = lower value 0.0717 | locus YLR320W, strain mms22, stronger effect = lower value 0.0755 | locus YLR342W, strain FKS1, stronger effect = lower value 0.0621 | locus YLR357W, strain rsc2, stronger effect = lower value 0.113 | locus YLR370C, strain arc18, stronger effect = lower value 0.0568 | locus YLR384C, strain iki3, stronger effect = lower value 0.0609 | locus YML120C, strain ndi1, stronger effect = lower value 0.0584 | locus YMR058W, strain fet3, stronger effect = lower value 0.0576 | locus YMR125W, strain sto1, stronger effect = lower value 0.0728 | locus YMR129W, stronger effect = lower value 0.0547 | locus YMR205C, strain PFK2, stronger effect = lower value 0.0815 | locus YMR231W, strain pep5, stronger effect = lower value 0.0627 | locus YNL071W, strain lat1, stronger effect = lower value 0.0579 | locus YNL183C, strain NPR1, stronger effect = lower value 0.000686 | locus YNL209W, strain ssb2, stronger effect = lower value 0.0563 | locus YNL248C, strain rpa49, stronger effect = lower value 0.0708 | locus YNL322C, strain KRE1 (second series), stronger effect = lower value 0.062 | locus YNR049C, strain mso1, stronger effect = lower value 0.0527 | locus YOR001W, strain rrp6, stronger effect = lower value 0.065 | locus YOR070C, strain gyp1, stronger effect = lower value 0.0567 | locus YOR080W, strain dia2, stronger effect = lower value 0.1 | locus YOR083W, strain WHI5, stronger effect = lower value 0.0584 | locus YOR106W, strain vam3, stronger effect = lower value 0.0629 | locus YOR231W, strain MKK1, stronger effect = lower value 0.115 | locus YOR265W, strain rbl2, stronger effect = lower value 0.0542 | locus YOR270C, strain vph1, stronger effect = lower value 0.0962 | locus YPL051W, strain arl3, stronger effect = lower value 0.0583 | locus YPL078C, strain atp4, stronger effect = lower value 0.163 | locus YPL106C, strain sse1, stronger effect = lower value 0.0924 | locus YPL240C, strain hsp82, stronger effect = lower value 0.0548 | locus YPL256C, strain CLN2, stronger effect = lower value 0.128

— PubChem BioAssay AID1159580 (chemical genetic matrix, 2015)
